Pf growth 96h: inhibits malaria parasite growth, 96 h; Potency, µM (titrated, usually from 28.7 µM), for inactives: top-dose activity change, negative = inhibition, usual class: inhibitors; 320,000 tested, 6.9% active; P. falciparum luciferase reporter growth, 96 h; note: potency is the fitted concentration of half-maximal effect
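Delayed-death screen, second-generation endpoint: infected erythrocytes, 2% hematocrit, 0.05% parasitemia final; 96 hours at 37 C, 5% CO2; luciferase detection reagent; luminescence decrease equals reduced growth.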
HCV inhibitor: blocks hepatitis C virus | Potency, µM (series often up to 41.8 µM), inactives show top-dose activity change, negative = inhibition, most hits filed as inhibitors | 340,000 tested, 3.4% active | AID 651820 | Huh7.5.1 HCVcc-Cre infection, luciferase reporter, 44 h; note: potency is the fitted concentration of half-maximal effect
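Cells (1,000/well) were plated 4 h before compound, then infected with HCVcc-Cre virus (~0.5 moi). After 44 h further culture, infection was read as luciferase luminescence following a 15 min substrate incubation at room temperature.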
HCMV antiviral: human cytomegalovirus inhibition. HFF cells, HCMV-luciferase reporter, 72 h; stronger effect = lower value. activity change, negative = inhibition, % at 57.5 µM. 410,000 tested, 4.5% active; in the data active = activity change below about -60%; inconclusive = no clear call, values can overlap the other calls; inactive = above about -39%
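Screen run at 2 compound doses on HFFs infected with reporter HCMV, MOI 1 PFU/cell. Luciferase activity from cell lysates at 72 h post infection gave inhibition relative to buffer-only and Salinomycin wells.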
Pf growth 48h: P. falciparum growth inhibition at 48 hours (one generation). P. falciparum luciferase growth in erythrocytes, 48 h. Potency, µM (titrated, usually from 28.7 µM), inactives show at the highest dose activity change, negative = inhibition, hits mostly inhibitors. 310,000 tested, 5.9% active; note: potency is the fitted concentration of half-maximal effect
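Cell-based growth assay: transgenic P. falciparum expressing firefly luciferase, cultured in red cells within RPMI 1640 containing 0.5% w/v Albumax, 24 mM bicarbonate and gentamycin. A drop in luciferase activity indicates inhibition.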
* marks the source's active call; other numbers are inactive results; ? = inconclusive; . = no result shown; + = active, no number; [ ] = dose if it differs, or a comment. Most compounds without a hit are left out; they make up all but 13% or so of the library. Unless noted, calls come from the whole dose curve; as a rule, active = well fitted inhibition curve with a large enough effect; inconclusive = small, poorly fitted or top-dose-only effect, or another doubt; inactive = no such curve, though single readings can be large or run the other way. % is set by controls: 0 for no effect and ±100 for the full control effect.

SMILES | Pf growth 96h | HCV inhibitor | HCMV antiviral | Pf growth 48h
Cc1cc(Cl)c2oc(C(=O)NCCN3CCCCC3CO)c(C)c2c1 (centres undefined) | 13.1µM* | . | 63.6 | ?
COc1cc(/C=C2\N=C(C)OC2=O)cc(OC)c1OC | 5.2% | 12.8% | 1.9 | 1.1%
COC(=O)CC[C@H](N)C(=O)O | -24.9% | . | . | 2.3%
COc1ccc(CC(=O)NCc2ccc3c(c2)CCN3C(C)=O)cc1 | . | . | 111.0 | .
CCN1CCN(CCC(=O)Nc2ccc(C)cc2)CC1 | ? | -3.6% | 22.6 | 18.1%
CCCn1c(CN2CCN(C(=O)c3ccco3)CC2)nc2c1c(=O)n(C)c(=O)n2C | 4.0% | 8.7% | 3.3 | 0.1%
O=C(CSc1nnc(Cn2nnc3ccccc32)o1)N(Cc1ccc(F)cc1)c1ccccc1 | -29.2% | 1.58µM* | -99.8* | ?
Cc1nn(-c2ccccc2)c(N)c1C(O)(C(F)(F)F)C(F)(F)F | 53.7% | 0.8% | -1.1 | 10.4%
Cc1cccc(NCc2ccc(O)c3ncccc23)c1 | ? | 7.08µM* | -84.0* | 6.5%
Cc1ccc(S(=O)(=O)C2CS(=O)(=O)CC2O)cc1 (centres undefined) | ? | 13.2% | -26.4 | .
Cc1c(C)c2cccnc2c2ncccc12 | ? | 3.16µM* | . | 1.85µM*
CCOC(=O)c1[nH]c2c(c1Cc1ccccc1OC)C(=O)CC(c1ccc(OCC)cc1)C2 (centres undefined) | . | . | -18.5 | .
Cc1ccc(S(=O)(=O)N2CCN(C(=O)CSc3nnc(-c4ccco4)o3)CC2)cc1 | 10.4µM* | -26.1% | -29.3 | .
CC(C)CCNC(=O)CN1C(=O)COc2ccc(S(=O)(=O)N3CCOCC3)cc21 | . | . | 10.5 | .
Cc1cc(CNC(=O)[C@H]2C[C@@H]2[C@H](NP(=O)(c2ccccc2)c2ccccc2)c2ccccc2)nn1C | ? | 5.6%[8.37 µM] | -90.8* | 13.4%
O=C(NC(Cc1ccccc1)C(=O)O)C1CCCCC1 (centres undefined) | 10.4µM* | -7.3% | -3.8 | 2.8%
COC(=O)c1cc(-c2ccc(NC(C)=O)cc2)nc2ccccc12 | -4.5% | ? | -68.1* | 7.4%
CN(C(=O)C1CCOC1)c1nnc(-c2ccccn2)s1 (centres undefined) | 13.1µM* | -1.9% | 45.2 | 116.2%
Cc1ncsc1CCOC(=O)c1ccc([N+](=O)[O-])cc1 | 8.9% | -8.0% | -5.0 | 23.4%
Cc1nn(-c2ccccc2)c2sc(C(=O)N(CC(=O)NC3CCCC3)Cc3ccco3)cc12 | ? | ? | 14.0 | 11.7µM*
C#CCN(C[C@H]1[C@H](OC(=O)Nc2cccs2)[C@H](OC(=O)Nc2cccs2)CN(C(=O)OC(C)C)N1C(=O)OC(C)C)S(=O)(=O)c1ccc(C)cc1 | . | . | -79.0* | .
CC12CCC(=O)C=C1CCC1C2C(O)CC2(C)C(c3csc(N)n3)CCC12 (centres undefined) | . | ? | -22.1 | .
Cc1ccc2oc(=O)c3cnn(CC(=O)N4CCN(c5ccccc5F)CC4)c3c2c1 | . | . | -0.7 | .
O=C(Cn1cnc2c(oc3nc4c(cc32)CCCC4)c1=O)Nc1ccccc1 | ? | -15.9% | 5.6 | -20.3%
Oc1ccc(-c2csc(-c3ccccc3)n2)cc1O | -27.6% | 4.47µM* | 42.8 | 104.8%
SMILES | Pf growth 96h | HCV inhibitor | HCMV antiviral | Pf growth 48h
CCCCNC(=S)Nc1ccc(Cl)cc1 | 30.5% | 0.1% | -39.9 | 22.4%
COc1nnc(-c2ccc(N3CCCCC3)c(NC(=O)c3ccccc3Cl)c2)c2ccccc12 | . | . | -99.3* | .
Cc1ccc(NC(=O)N/C=C/c2ccco2)cc1C | 36.0% | 0.3% | -108.2* | 6.9%
CC(Nc1nc(N2CCNCC2)nc2ccccc12)c1ccccc1 (centres undefined) | 0.0% | 10µM* | -36.0 | 2.94µM*
Cc1ccc(S(=O)(=O)c2nc(-c3ccccc3)oc2NCc2cccnc2)cc1 | ? | 11.2µM* | 1.7 | ?
COCCNC(=O)c1nn(-c2ccc(Cl)cc2)nc1CO | . | . | 69.9 | .
COc1ccc(NC(=O)CCc2c(C)nc3cc(-c4cccc(F)c4)nn3c2C)cc1Cl | . | . | -31.2 | .
